Calls of active or inactive are those of the source. How the calls were made is not given here.
Target: Muscarinic acetylcholine receptor M1 (Homo sapiens) (UniProt P11229)
Experiment: human M1 receptor potentiation, selectivity assay for M5 PAM project, CHO cells (AID 651923)
Settings: CHO-K1 M1, calcium flux Fluo-4, ACh EC20 potentiation; series mostly up to 30 µM

Muscarinic acetylcholine receptor M1 (Homo sapiens), sequence (P11229 whole entry, looked up): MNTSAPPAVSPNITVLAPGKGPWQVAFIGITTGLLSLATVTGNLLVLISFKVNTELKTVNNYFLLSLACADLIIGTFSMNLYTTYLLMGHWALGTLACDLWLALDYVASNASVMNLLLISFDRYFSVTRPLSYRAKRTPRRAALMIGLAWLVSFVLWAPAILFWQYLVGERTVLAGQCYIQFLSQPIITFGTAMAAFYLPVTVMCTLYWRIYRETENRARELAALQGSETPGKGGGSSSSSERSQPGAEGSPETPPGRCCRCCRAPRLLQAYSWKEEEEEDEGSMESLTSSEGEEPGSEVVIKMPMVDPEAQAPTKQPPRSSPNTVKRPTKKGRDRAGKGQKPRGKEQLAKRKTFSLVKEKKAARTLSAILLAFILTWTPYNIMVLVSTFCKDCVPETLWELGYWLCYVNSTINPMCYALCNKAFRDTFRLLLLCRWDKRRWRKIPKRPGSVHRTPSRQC

**Q.** How did the outcome turn out when O=C1C(=O)N(CCOc2ccccc2)c2ccc(OC(F)(F)F)cc21 was run?
**A.** Its outcome is “inactive”.

Reference: PubChem BioAssay AID651923 (Vanderbilt Specialized Chemistry Center, 2012)
